According to PubChem BioAssay AID720504 (National Center for Advancing Translational Sciences (NCATS), 2013):
In all, about 360,000 compounds went through this assay and about 10,000 (2.8%) were called active. About 4% were inconclusive and are not listed. Calls come from the whole dose curve; as a rule, active = well fitted inhibition curve with a large enough effect; inconclusive = small, poorly fitted or top-dose-only effect; inactive = flat fitted curve, though single readings scatter. This excerpt belongs to a sample that is enriched for actives.
% is set by controls: 0 for no effect and ±100 for the full control effect; potency is the fitted concentration of half-maximal effect.
Note: nearly all actives have a fitted effect of over 65% in size.
Throughout, for max response, negative = inhibition: series mostly up to about 57 µM.

The compounds below were run against Serine/threonine-protein kinase PLK1 (Homo sapiens) (UniProt P53350) (assay: qHTS for Inhibitors of PLK1-PDB (polo-like kinase 1 - polo-box domain): Primary Screen). Details: Plk1 PBD binding of FITC phosphopeptide, fluorescence polarization.
Serine/threonine-protein kinase PLK1 (Homo sapiens), sequence (P53350 whole entry, looked up, the tested form may be a part): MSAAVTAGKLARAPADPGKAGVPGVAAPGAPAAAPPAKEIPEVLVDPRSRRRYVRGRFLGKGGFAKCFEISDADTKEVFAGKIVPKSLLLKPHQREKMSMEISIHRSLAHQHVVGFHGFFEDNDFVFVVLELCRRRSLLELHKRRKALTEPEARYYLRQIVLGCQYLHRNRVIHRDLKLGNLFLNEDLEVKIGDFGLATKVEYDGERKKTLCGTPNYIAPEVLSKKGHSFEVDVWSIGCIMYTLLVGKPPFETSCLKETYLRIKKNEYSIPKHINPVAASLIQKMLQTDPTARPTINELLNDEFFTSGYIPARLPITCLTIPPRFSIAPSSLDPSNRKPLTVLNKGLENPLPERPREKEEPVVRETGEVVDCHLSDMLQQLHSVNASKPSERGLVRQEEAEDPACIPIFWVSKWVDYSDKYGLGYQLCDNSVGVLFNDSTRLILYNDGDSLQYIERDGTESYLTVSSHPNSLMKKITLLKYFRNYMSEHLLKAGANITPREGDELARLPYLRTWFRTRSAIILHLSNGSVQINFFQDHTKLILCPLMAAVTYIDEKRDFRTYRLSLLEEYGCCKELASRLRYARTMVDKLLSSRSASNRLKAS
`CCN(CC)CCN(C(=O)c1ccc2c(c1)CCCC2)c1nc2c(OC)cccc2s1` was tested, and the max response, negative = inhibition was -2.72% (inactive).
For `Cc1ccc(S(=O)(=O)N[C@H]2CCC[C@@H]2O)cc1`, the max response, negative = inhibition was -13.6% (inactive).
With `Fc1ccc(COc2ccc(-c3nnco3)cc2)cc1` the max response, negative = inhibition was 2.81% (inactive).
With `CC(=O)Nc1cnc(-c2ccc(O)cc2C)cn1` the max response, negative = inhibition was -2.97% (inactive).
In the case of `CCOC(=O)CNc1nc(Cl)nc(Nc2ccccc2)n1`, the Potency is reported as 21.2 µM (active).
`Cn1nc(N)c2ncc(C(Cl)(Cl)Cl)nc21` was tested, and the max response, negative = inhibition was -4.91% (inactive).
For `COc1cccc(-c2cc(C(=O)N/N=C/c3ccc(OC)c(COC(C)=O)c3)c3ccccc3n2)c1`, the Potency was 29.9 µM (active).
In the case of `Cc1ccc2c(c1)C(c1ccccc1)N(C(=O)c1ccc(S(=O)(=O)N3CCOCC3)cc1)CC(=O)N2` (stereo not given), the Potency is reported as 23.8 µM (active).
In the case of `CC(C)C[C@H]1CNC(=S)N1C[C@H]1CCCN1C[C@H](Cc1ccc(O)cc1)N1C[C@H](Cc2ccc(O)cc2)N(CC2CCCCC2)C1=S`, the max response, negative = inhibition is reported as 1.95% (inactive).
With `N#Cc1c(-c2ccccc2)nc(SCc2cccc(C(F)(F)F)c2)[nH]c1=O` the Potency was 23.8 µM (active).
`COc1cc(C(=O)CCc2ccc3c(c2)OCO3)cc(OC)c1OC` was tested, and the max response, negative = inhibition was -9.68% (inactive).
With `O=C(COc1ccc(Cl)cc1)N1CCN(c2cccc(C(F)(F)F)c2)CC1` the Potency was 18.9 µM (active).
In the case of `Cc1ccccc1Cn1c(C)c(C(=O)NCc2cccc(C(F)(F)F)c2)sc1=O`, the max response, negative = inhibition is reported as -4.46% (inactive).
`CCOc1ccccc1NC(=O)CCS(=O)(=O)c1cccc2nsnc12` was tested, and the max response, negative = inhibition was 7.52% (inactive).
With `COc1cccc2sc(N(CCCN(C)C)C(=O)CCS(=O)(=O)c3ccccc3)nc12` the Potency was 10.6 µM (active).
For `COc1cccc(OC)c1C(=O)N1CCN(Cc2ccccc2F)CC1`, the max response, negative = inhibition was -14.6% (inactive).
With `C=CCn1c(=O)c(C(=O)Nc2ncccc2O)c(O)c2ccccc21` the max response, negative = inhibition was -22.1% (inactive).
`Cc1ccccc1-c1n[nH]c(=S)n1/N=C/c1ccc(-c2ccccc2Br)o1` was tested, and the max response, negative = inhibition was -17.2% (inactive).
For `N#Cc1ccccc1-n1c(N)c(C(=O)N2CCCC2)sc1=S`, the Potency was 4.23 µM (active).
In the case of `COc1ccc(N(CC(=O)NCC2CCCO2)C(=O)CCC(=O)Nc2nccs2)c(OC)c1` (stereo not given), the max response, negative = inhibition is reported as -9.55% (inactive).
For `O=[N+]([O-])c1ccc(CN2CC(N3CCC(c4ccccc4)CC3)CS2(=O)=O)cc1` (stereo not given), the max response, negative = inhibition was -13.3% (inactive).
For `Cc1nnsc1S(=O)(=O)Cc1ccccc1Cl`, the max response, negative = inhibition was -7.17% (inactive).
In the case of `N#CCCN1CCN(S(=O)(=O)c2ccc(S(=O)(=O)N3CCCC3)cc2)CC1`, the max response, negative = inhibition is reported as -6.31% (inactive).
In the case of `CCOC(=O)c1cc(C)nc(S(C)(=O)=O)c1C#N`, the max response, negative = inhibition is reported as -3.21% (inactive).
With `COc1ccc(-c2c(C#N)cnc(C)c2C)c(O)c1OC` the max response, negative = inhibition was -12.9% (inactive).
`Cc1noc(NS(=O)(=O)c2ccc(NC(=O)c3oc4ccc(F)cc4c3C)cc2)c1C` was tested, and the max response, negative = inhibition was -10.8% (inactive).
With `CCOc1ccc(CCN2C(=O)C(=O)N([C@@H](Cc3ccc(O)cc3)CN3CCC[C@H]3CN3C(=O)C(=O)NC[C@@H]3CC(C)C)C[C@@H]2Cc2ccccc2)cc1` the max response, negative = inhibition was -15% (inactive).
With `COc1cc(NC(=O)c2cc(-c3ccc(F)cc3OC(C)C)n[nH]2)cc(OC)c1OC` the max response, negative = inhibition was -10.2% (inactive).
In the case of `C[C@H](CO)N1C[C@H](C)[C@@H](CN(C)C(=O)C2CCCCC2)OCc2cnnn2CCCC1=O`, the max response, negative = inhibition is reported as -18.4% (inactive).
In the case of `CCCC1(C(=O)OCC)NC(c2ccc(N(C)C)cc2)C2C(=O)N(c3ccc4c(c3)OCCO4)C(=O)C21` (stereo not given), the max response, negative = inhibition is reported as 0.149% (inactive).
With `O=C(COc1ccccc1)Nc1ccc(N2CCN(C(=O)c3cccs3)CC2)cc1` the Potency was 26.7 µM (active).
For `O=C(NNC(=S)Nc1ccc(Br)cc1Cl)c1ccco1`, the max response, negative = inhibition was -12.7% (inactive).
With `CC1=C(C(=O)N2CCOCC2)CC(CC(=O)NCc2cccs2)C(=O)N1CCCN1CCCC1=O` (stereo not given) the max response, negative = inhibition was -11.8% (inactive).
For `CCN1C(=O)C(CC(=O)Nc2cc(C)ccc2C)SC1=Nc1ccc(S(N)(=O)=O)cc1` (stereo not given), the max response, negative = inhibition was -2.89% (inactive).
For `CC1(C(=O)NS(=O)(=O)c2ccc3ccccc3c2)CCN1C(=O)C1(c2ccc(Cl)cc2)CCC1` (stereo not given), the Potency was 42.3 µM (active).
In the case of `O=C(C1CCN(S(=O)(=O)c2cnc[nH]2)CC1)N1CCN(Cc2ccc3c(c2)OCO3)CC1`, the Potency is reported as 2.99 µM (active).
With `Cc1nnc(Sc2nc3c(c(=O)[nH]c(=O)n3C)n2Cc2ccccc2)s1` the max response, negative = inhibition was 0.479% (inactive).
For `CCn1c(SCC(=O)Nc2sc(C)c(C)c2C#N)nnc1C1CC1`, the max response, negative = inhibition was -26.7% (inactive).
In the case of `CCOC(=O)c1cnc(SCC(=O)Nc2ccccc2C(=O)OC)nc1N`, the max response, negative = inhibition is reported as 0.561% (inactive).
`Cc1cc(Br)cn2c(Cc3ccccc3C(F)(F)F)c(C3CCCCC3)nc12` was tested, and the max response, negative = inhibition was -6.9% (inactive).
For `C=CCC[C@@H](CCCCC)OC(=O)/C=C/[C@@H](O)[C@H](O)C[C@H](O)CC=C`, the max response, negative = inhibition was -3.6% (inactive).
`Cc1ccc(C(=O)N/C(=C\c2ccc(F)cc2)C(=O)NCCN2CCOCC2)cc1` was tested, and the max response, negative = inhibition was -16.1% (inactive).
For `Cc1cc(C(=O)OCC(=O)N2C(C)CCCC2C)c2ccccc2n1` (stereo not given), the max response, negative = inhibition was -9.12% (inactive).
`CCOc1ccc(-c2nc(C)sc2CC(=O)O)cc1` was tested, and the max response, negative = inhibition was -0.634% (inactive).
With `CC1(C(=O)NS(=O)(=O)c2ccccc2)CCN1C(=O)C1CCCCC1` (stereo not given) the max response, negative = inhibition was -5.58% (inactive).
For `COc1ccc2nc(N3C(=O)C(O)=C(C(=O)c4ccco4)C3c3ccco3)sc2c1` (stereo not given), the max response, negative = inhibition was -16.7% (inactive).
For `O=S1(=O)CC(N2CCSCC2)CN1Cc1cn(Cc2cccc(Cl)c2)nn1` (stereo not given), the max response, negative = inhibition was 1.2% (inactive).
With `CC(=O)N=c1ncn(CC(COC(C)=O)OC(C)=O)c2nc[nH]c12` (stereo not given) the max response, negative = inhibition was -2.18% (inactive).
For `CCCCc1ccc(S(=O)(=O)NC(=O)C2(C)CCN2C(=O)c2ccccc2)cc1` (stereo not given), the max response, negative = inhibition was -13.3% (inactive).
`CN(C)/C=C/C(=O)c1ccccc1F` was tested, and the max response, negative = inhibition was -6.3% (inactive).
For `CC(=O)N1CCN(C(=O)c2cc(-c3ccc(Cl)s3)nc3ccccc23)CC1`, the max response, negative = inhibition was 4.68% (inactive).
For `COc1cccc(C(O)c2nc(-c3ccc(C)c(C)c3)cs2)c1` (stereo not given), the max response, negative = inhibition was -8.07% (inactive).
For `O=C(Cn1nnc(N2CCCCC2)n1)c1ccc(Cl)c(Cl)c1`, the max response, negative = inhibition was -14.1% (inactive).
In the case of `Cc1ccc(CCNC(=O)CN2C(=O)CSc3ccc(S(=O)(=O)N4CCOCC4)cc32)cc1`, the max response, negative = inhibition is reported as -9.68% (inactive).
For `COc1cc(C(=O)N2CCOC23CCN(Cc2ccccc2)CC3)cc(OC)c1OC`, the max response, negative = inhibition was 1.8% (inactive).
